This note sets out measurements from the supplement of paper PMC12340860.

Each structure is given as a SMILES string. ± gives the standard deviation of the averaged measurements.

This assay has as its system Caenorhabditis elegans infected with Nematocida parisii. Briefly: progeny production of N. parisii-infected C. elegans relative to uninfected control; higher = stronger inhibition of microsporidia infection (rescue of reproduction). To be noted: 60 µM; incubation time 5 days; spore dose (spores/uL): 18000. As for the experimental part:
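C. elegans N2 L1 larvae (100 per well, 96-well plate, K-medium with 5x E. coli OP50, 1% DMSO) were infected with Nematocida parisii spores (18,000 spores/uL) that had been pre-incubated for 1 h with each BU-CMD library compound at 60 uM. Plates were incubated 5 days at 21 C with shaking. Progeny were stained with rose bengal, scanned on a flatbed scanner and counted with WorMachine. Progeny number is expressed as % of uninfected DMSO controls on the same plate; three biological replicates per compound; hits were compounds with at least 60% progeny production.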
On to `COC(=O)C1=C(C)N(CCc2cc(OC)c(OC)c(OC)c2)C(=O)N[C@H]1c1ccccc1`, for which the progeny production came to 38.1 ± 18%. Take `CC(=O)[C@@H]1[C@@H](C)N(Cc2ccccc2)C(=O)N[C@H]1c1cccc(C(F)(F)F)c1`: the progeny production worked out at 33.2 ± 12%. The compound `C=C(C)C[C@@H](O)COc1cc2c(cc1C1(c3cc4c(cc3OC[C@H](O)CC(=C)C)OCO4)C(=O)Nc3cc(F)ccc31)OCO2` showed a progeny production of 20.5 ± 11%. With `COc1ccc(C2=CC3=C(Br)C(=O)C(C)(O)C(=O)C3=CO2)cc1` (centres undefined) the figure was 80.6 ± 13%.
